# Test results as given in PMC11006913.
# Numbering of substitutions follows the chain as printed.
# Columns and labels:
# Test in all cases: PBM; 200 nM protein, PBS
# Settings in all cases: dsDNA, one strand shown
# PAX4 [1] = molecular target: T1, PAX4 (Homo sapiens, UniProt O43316 9-242, R200K)
# T1 sequence: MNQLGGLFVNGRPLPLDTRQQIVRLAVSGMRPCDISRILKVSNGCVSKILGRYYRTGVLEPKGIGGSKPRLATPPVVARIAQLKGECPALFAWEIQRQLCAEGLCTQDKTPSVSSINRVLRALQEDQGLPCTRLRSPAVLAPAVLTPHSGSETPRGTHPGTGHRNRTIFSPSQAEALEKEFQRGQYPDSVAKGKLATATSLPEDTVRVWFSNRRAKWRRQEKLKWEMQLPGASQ
# PAX4 [2] = molecular target: T2, PAX4 (Homo sapiens, UniProt O43316 9-242)
# T2 sequence: T1 sequence with K192R
# PAX4 [3] = molecular target: T3, PAX4 (Homo sapiens, UniProt O43316 9-242, R200Q)
# T3 sequence: T1 sequence with K192Q
# PAX4 [4] = molecular target: T4, PAX4 (Homo sapiens, UniProt O43316 9-242, F177V)
# T4 sequence: T1 sequence with F169V, K192R
# PAX4 [5] = molecular target: T5, PAX4 (Homo sapiens, UniProt O43316 9-242, F177Y)
# T5 sequence: T1 sequence with F169Y, K192R
# PAX4 [6] = molecular target: T6, PAX4 (Homo sapiens, UniProt O43316 9-242, R227W)
# T6 sequence: T1 sequence with K192R, R219W
# PRRX1 [7] = molecular target: PRRX1 (Homo sapiens, UniProt P54821 80-166, F113S)
# Chain of PRRX1 (Homo sapiens, UniProt P54821 80-166, F113S) (P54821 80-166 F113S): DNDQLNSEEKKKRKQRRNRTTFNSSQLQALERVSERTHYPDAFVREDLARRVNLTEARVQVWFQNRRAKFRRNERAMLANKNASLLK
# HOXB6 [8] = molecular target: HOXB6 (Homo sapiens, UniProt P17509 132-218, K202E)
# Chain of HOXB6 (Homo sapiens, UniProt P17509 132-218, K202E) (P17509 132-218 K202E): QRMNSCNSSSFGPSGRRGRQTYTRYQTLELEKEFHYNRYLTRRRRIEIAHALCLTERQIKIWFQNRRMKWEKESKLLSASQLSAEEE
# HOXA2 [9] = molecular target: HOXA2 (Homo sapiens, UniProt O43364 129-215, R185T)
# Chain of HOXA2 (Homo sapiens, UniProt O43364 129-215, R185T) (O43364 129-215 R185T): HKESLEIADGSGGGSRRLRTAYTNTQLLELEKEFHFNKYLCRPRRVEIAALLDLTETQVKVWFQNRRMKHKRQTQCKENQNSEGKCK
# HOXA2 [10] = molecular target: HOXA2 (Homo sapiens, UniProt O43364 129-215, R185K)
# Chain of HOXA2 (Homo sapiens, UniProt O43364 129-215, R185K) (O43364 129-215 R185K): as the sequence (O43364 129-215 R185T) above, with T57K counted along it
# PROP1 [11] = molecular target: PROP1 (Homo sapiens, UniProt O75360 56-141)
# Chain of PROP1 (Homo sapiens, UniProt O75360 56-141) (O75360 56-141): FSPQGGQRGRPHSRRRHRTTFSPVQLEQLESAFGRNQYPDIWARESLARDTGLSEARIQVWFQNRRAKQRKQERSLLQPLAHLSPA
# PROP1 [12] = molecular target: PROP1 (Homo sapiens, UniProt O75360 56-141, R99H)
# Chain of PROP1 (Homo sapiens, UniProt O75360 56-141, R99H) (O75360 56-141 R99H): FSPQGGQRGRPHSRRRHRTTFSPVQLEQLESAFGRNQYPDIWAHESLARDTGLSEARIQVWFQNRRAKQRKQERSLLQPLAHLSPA
# PROP1 [13] = molecular target: PROP1 (Homo sapiens, UniProt O75360 56-141, F88S)
# Chain of PROP1 (Homo sapiens, UniProt O75360 56-141, F88S) (O75360 56-141 F88S): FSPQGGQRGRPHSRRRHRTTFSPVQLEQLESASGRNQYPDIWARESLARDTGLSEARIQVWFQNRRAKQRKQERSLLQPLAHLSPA
# HOXA2 [14] = molecular target: HOXA2 (Homo sapiens, UniProt O43364 129-215, Y150S)
# Chain of HOXA2 (Homo sapiens, UniProt O43364 129-215, Y150S) (O43364 129-215 Y150S): as the sequence (O43364 129-215 R185T) above, with Y22S, T57R counted along it
# PRRX1 [15] = molecular target: PRRX1 (Homo sapiens, UniProt P54821 80-166)
# Chain of PRRX1 (Homo sapiens, UniProt P54821 80-166) (P54821 80-166): as the sequence (P54821 80-166 F113S) above, with S34F counted along it
# HOXA2 [16] = molecular target: HOXA2 (Homo sapiens, UniProt O43364 129-215)
# Chain of HOXA2 (Homo sapiens, UniProt O43364 129-215) (O43364 129-215): as the sequence (O43364 129-215 R185T) above, with T57R counted along it
# HOXB6 [17] = molecular target: HOXB6 (Homo sapiens, UniProt P17509 132-218)
# Chain of HOXB6 (Homo sapiens, UniProt P17509 132-218) (P17509 132-218): as the sequence (P17509 132-218 K202E) above, with E71K counted along it
# CRX = CRX (Homo sapiens, UniProt O43186 26-111, R41L)
# Chain of CRX (O43186 26-111 R41L): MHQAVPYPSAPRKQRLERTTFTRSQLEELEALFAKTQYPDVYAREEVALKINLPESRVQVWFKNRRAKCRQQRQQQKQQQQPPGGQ
sequence,measurement,setting,value
ATGTATTA,binding signal,PAX4 [1],"11.5 upbm affinity estimate (log intensity, higher = more binding, comparable within an allelic series)"
same,binding signal,PAX4 [2],"11.8 upbm affinity estimate (log intensity, higher = more binding, comparable within an allelic series)"
same,binding signal,PAX4 [3],"11.4 upbm affinity estimate (log intensity, higher = more binding, comparable within an allelic series)"
same,binding signal,PAX4 [4],"10.8 upbm affinity estimate (log intensity, higher = more binding, comparable within an allelic series)"
same,binding signal,PAX4 [5],"11 upbm affinity estimate (log intensity, higher = more binding, comparable within an allelic series)"
same,binding signal,PAX4 [6],"11 upbm affinity estimate (log intensity, higher = more binding, comparable within an allelic series)"
CGCCCGGC,binding signal,PAX4 [1],"9.26 upbm affinity estimate (log intensity, higher = more binding, comparable within an allelic series)"
same,binding signal,PAX4 [2],"9.23 upbm affinity estimate (log intensity, higher = more binding, comparable within an allelic series)"
same,binding signal,PAX4 [3],"9.1 upbm affinity estimate (log intensity, higher = more binding, comparable within an allelic series)"
same,binding signal,PAX4 [4],"8.97 upbm affinity estimate (log intensity, higher = more binding, comparable within an allelic series)"
same,binding signal,PAX4 [5],"9.01 upbm affinity estimate (log intensity, higher = more binding, comparable within an allelic series)"
same,binding signal,PAX4 [6],"9.06 upbm affinity estimate (log intensity, higher = more binding, comparable within an allelic series)"
GGAGGCAC,binding signal,PAX4 [1],"9.34 upbm affinity estimate (log intensity, higher = more binding, comparable within an allelic series)"
same,binding signal,PAX4 [2],"9.31 upbm affinity estimate (log intensity, higher = more binding, comparable within an allelic series)"
same,binding signal,PAX4 [3],"9.57 upbm affinity estimate (log intensity, higher = more binding, comparable within an allelic series)"
same,binding signal,PAX4 [4],"9.46 upbm affinity estimate (log intensity, higher = more binding, comparable within an allelic series)"
same,binding signal,PAX4 [5],"9.46 upbm affinity estimate (log intensity, higher = more binding, comparable within an allelic series)"
same,binding signal,PAX4 [6],"9.48 upbm affinity estimate (log intensity, higher = more binding, comparable within an allelic series)"
CGACCTGC,binding signal,PAX4 [1],"9.47 upbm affinity estimate (log intensity, higher = more binding, comparable within an allelic series)"
same,binding signal,PAX4 [2],"9.54 upbm affinity estimate (log intensity, higher = more binding, comparable within an allelic series)"
same,binding signal,PAX4 [3],"9.42 upbm affinity estimate (log intensity, higher = more binding, comparable within an allelic series)"
same,binding signal,PAX4 [4],"9.26 upbm affinity estimate (log intensity, higher = more binding, comparable within an allelic series)"
same,binding signal,PAX4 [5],"9.33 upbm affinity estimate (log intensity, higher = more binding, comparable within an allelic series)"
same,binding signal,PAX4 [6],"9.35 upbm affinity estimate (log intensity, higher = more binding, comparable within an allelic series)"
AGACAGCT,binding signal,PAX4 [1],"9.26 upbm affinity estimate (log intensity, higher = more binding, comparable within an allelic series)"
same,binding signal,PAX4 [2],"9.25 upbm affinity estimate (log intensity, higher = more binding, comparable within an allelic series)"
same,binding signal,PAX4 [3],"9.61 upbm affinity estimate (log intensity, higher = more binding, comparable within an allelic series)"
same,binding signal,PAX4 [4],"9.5 upbm affinity estimate (log intensity, higher = more binding, comparable within an allelic series)"
same,binding signal,PAX4 [5],"9.46 upbm affinity estimate (log intensity, higher = more binding, comparable within an allelic series)"
same,binding signal,PAX4 [6],"9.5 upbm affinity estimate (log intensity, higher = more binding, comparable within an allelic series)"
CGCCTGCA,binding signal,PAX4 [1],"9.25 upbm affinity estimate (log intensity, higher = more binding, comparable within an allelic series)"
same,binding signal,PAX4 [2],"9.25 upbm affinity estimate (log intensity, higher = more binding, comparable within an allelic series)"
same,binding signal,PAX4 [3],"9.33 upbm affinity estimate (log intensity, higher = more binding, comparable within an allelic series)"
same,binding signal,PAX4 [4],"9.34 upbm affinity estimate (log intensity, higher = more binding, comparable within an allelic series)"
same,binding signal,PAX4 [5],"9.3 upbm affinity estimate (log intensity, higher = more binding, comparable within an allelic series)"
same,binding signal,PAX4 [6],"9.34 upbm affinity estimate (log intensity, higher = more binding, comparable within an allelic series)"
TAACTCAA,binding signal,PAX4 [1],"10.6 upbm affinity estimate (log intensity, higher = more binding, comparable within an allelic series)"
same,binding signal,PAX4 [2],"10.7 upbm affinity estimate (log intensity, higher = more binding, comparable within an allelic series)"
same,binding signal,PAX4 [4],"10.1 upbm affinity estimate (log intensity, higher = more binding, comparable within an allelic series)"
AGCCTGAG,binding signal,PRRX1 [7],"9.28 upbm affinity estimate (log intensity, higher = more binding, comparable within an allelic series)"
same,binding signal,HOXB6 [8],"8.98 upbm affinity estimate (log intensity, higher = more binding, comparable within an allelic series)"
same,binding signal,HOXA2 [9],"7.3 upbm affinity estimate (log intensity, higher = more binding, comparable within an allelic series)"
same,binding signal,HOXA2 [10],"10.4 upbm affinity estimate (log intensity, higher = more binding, comparable within an allelic series)"
same,binding signal,PROP1 [11],"6.61 upbm affinity estimate (log intensity, higher = more binding, comparable within an allelic series)"
same,binding signal,PROP1 [12],"6.62 upbm affinity estimate (log intensity, higher = more binding, comparable within an allelic series)"
same,binding signal,PROP1 [13],"6.73 upbm affinity estimate (log intensity, higher = more binding, comparable within an allelic series)"
same,binding signal,HOXA2 [14],"10.5 upbm affinity estimate (log intensity, higher = more binding, comparable within an allelic series)"
same,binding signal,PRRX1 [15],"9.12 upbm affinity estimate (log intensity, higher = more binding, comparable within an allelic series)"
same,binding signal,HOXA2 [16],"7.33 upbm affinity estimate (log intensity, higher = more binding, comparable within an allelic series)"
same,binding signal,HOXB6 [17],"8.88 upbm affinity estimate (log intensity, higher = more binding, comparable within an allelic series)"
ACCGGGGC,binding signal,PAX4 [1],"9.07 upbm affinity estimate (log intensity, higher = more binding, comparable within an allelic series)"
same,binding signal,PAX4 [2],"9.11 upbm affinity estimate (log intensity, higher = more binding, comparable within an allelic series)"
same,binding signal,PAX4 [3],"9.2 upbm affinity estimate (log intensity, higher = more binding, comparable within an allelic series)"
same,binding signal,PAX4 [4],"9.11 upbm affinity estimate (log intensity, higher = more binding, comparable within an allelic series)"
same,binding signal,PAX4 [5],"9.09 upbm affinity estimate (log intensity, higher = more binding, comparable within an allelic series)"
same,binding signal,PAX4 [6],"9.2 upbm affinity estimate (log intensity, higher = more binding, comparable within an allelic series)"
CCGAAGCC,binding signal,PAX4 [1],"9.25 upbm affinity estimate (log intensity, higher = more binding, comparable within an allelic series)"
same,binding signal,PAX4 [2],"9.26 upbm affinity estimate (log intensity, higher = more binding, comparable within an allelic series)"
same,binding signal,PAX4 [3],"9.27 upbm affinity estimate (log intensity, higher = more binding, comparable within an allelic series)"
same,binding signal,PAX4 [4],"9.17 upbm affinity estimate (log intensity, higher = more binding, comparable within an allelic series)"
same,binding signal,PAX4 [5],"9.2 upbm affinity estimate (log intensity, higher = more binding, comparable within an allelic series)"
same,binding signal,PAX4 [6],"9.18 upbm affinity estimate (log intensity, higher = more binding, comparable within an allelic series)"
CGTATTAA,binding signal,PAX4 [1],"11.8 upbm affinity estimate (log intensity, higher = more binding, comparable within an allelic series)"
same,binding signal,PAX4 [2],"12.2 upbm affinity estimate (log intensity, higher = more binding, comparable within an allelic series)"
same,binding signal,PAX4 [3],"11.5 upbm affinity estimate (log intensity, higher = more binding, comparable within an allelic series)"
same,binding signal,PAX4 [4],"10.5 upbm affinity estimate (log intensity, higher = more binding, comparable within an allelic series)"
same,binding signal,PAX4 [5],"11 upbm affinity estimate (log intensity, higher = more binding, comparable within an allelic series)"
same,binding signal,PAX4 [6],"11 upbm affinity estimate (log intensity, higher = more binding, comparable within an allelic series)"
same,binding signal,CRX,"11.2 upbm affinity estimate (log intensity, higher = more binding, comparable within an allelic series)"
